Screens: PubChem, National Center for Advancing Translational Sciences (NCATS)
SW480 rereplic – induces DNA re-replication in SW480 colon adenocarcinoma cells | Potency, µM (highest dose often 46.1 µM), for the others: top-dose re-replication activation, usual class: activators | 1.8% of 340,000 active | AID 624297 | SW480 DNA re-replication, Hoechst DNA content imaging, 48 h; further: % of control where 0% means no effect; nearly all actives have a fitted effect of over 55% in size
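Quantitative HTS format with DMSO vehicle controls; 48 hr drug incubation at 37 C, then 40 min Hoechst staining and scanning imager measurement at 405 nm excitation.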
MCF10A rerep – inducers of DNA re-replication in MCF 10A breast cells; MCF 10A DNA re-replication, Hoechst nuclear intensity, 48 h; Potency, µM (series often up to 46.1 µM), without a hit: at the highest dose activity, positive = re-replication, most hits filed as activators; 2.9% of 350,000 active; AID 624296; further: % of control where 0% means no effect; nearly all actives have a fitted effect of over 50% in size
KB-V1 MDR tox – KB-V1 MDR subline cytotoxicity | AID 1347076 | 3.4% of 400,000 active | KB-V1 MDR cells viability, CellTiter-Glo, 72 h | Potency, µM (highest dose often 46.1 µM), usual class: cytotoxic; further: on the % scale 0 is the no-effect control and ±100 the full control effect; nearly all actives have a fitted effect of over 60% in size
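Readout: CellTiter-Glo luminescence, 10 min after addition. Cells: KB-V1 MDR subline, 72 h at 37 degrees C with compound. Analysis: corrected, normalized data fitted to concentration-effect curves.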
KB-3-1 tox – kills parental KB-3-1 adenocarcinoma cells; KB-3-1 viability, CellTiter-Glo ATP luminescence, 72 h; Potency, µM (top dose mostly 46.1 µM), usual class: cytotoxic; 1.4% of 400,000 active; further: on the % scale 0 is the no-effect control and ±100 the full control effect; nearly all actives have a fitted effect of over 60% in size
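Screening of KB-3-1 cells (DMEM, 10% FBS, phenol-red free) ran from lowest to highest compound concentration; after 72 h at 37 °C viability was read luminescently and curves fitted.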
HT1080 IDH1KD tx – HT-1080 IDH1 knockdown cell toxicity (counter line) | HT-1080 IDH1 knockdown viability, ATP luminescence, 48 h | Potency, µM (highest dose often 46.1 µM), for inactives: top-dose activity, negative = toxicity, hits mostly cytotoxic | 2% of 360,000 active | AID 686971;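 further: 0% = DMSO wells and -100% = cell-free medium wells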
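IDH1KD HT-1080 cells, 750/well, RPMI + 5% FBS; compound pinned after 2 h settling; 48 h, 37 °C; CellTiter-Glo luminescence; % activity normalised to DMSO and no-cell wells; curves fitted, classed by r2 and efficacy.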
HT1080NT lethal – kills 2HG-producing HT-1080-NT fibrosarcoma cells | Potency, µM (titrated, usually from 46.1 µM), without a hit: at the highest dose activity, negative = less viability, usual class: cytotoxic | AID 686970 | HT-1080-NT fibrosarcoma viability, CellTiter-Glo ATP luminescence, 48 h | 1.6% of 360,000 active;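 further: NT is the 2HG producing partner of a matched IDH1 knockdown line; 0% = DMSO-treated cells and -100% = media-only wells without cells; nearly all actives have a fitted effect of over 55% in size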
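Read-out is CellTiter-Glo luminescence after 10 minutes at room temperature, following 48 hours' compound treatment of HT-1080-NT cells (750 cells/well, RPMI, 5% FBS, 37 degrees C).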
Starred values were filed as active, the others as inactive; i = inactive; ? = inconclusive; nt = no result given; ! = not confirmed by another sample; [ ] = dose if it differs, or a comment. A selection: hits, their analogues and other compounds. The true share with any hit is near 8%. The call rests on the fitted dose curve; in most records, active means well fitted curve in the direction sought with a large enough effect; inconclusive means small, poorly fitted or top-dose-only effect, or another doubt; inactive means no such curve, though single readings can be large; an effect the other way counts as inactive or inconclusive. Potency means the concentration at half of the fitted maximal effect.

SMILES	SW480 rereplic	MCF10A rerep	KB-V1 MDR tox	KB-3-1 tox	HT1080 IDH1KD tx	HT1080NT lethal
C(=N\N1CCN(C2c3ccccc3-c3ccccc32)CC1)/c1ccncc1	9%	?	i	i	-1%	0%
COc1ccc(N2CCN(c3nc4ccc(C(=O)c5ccccc5)cc4n4cnnc34)CC2)cc1	nt	nt	i	i	nt	nt
CCn1c(=O)c2c(nc(SCc3ccccn3)n2C)n(C)c1=O	-9%	-5%	15µM*	?	5%	-14%
COc1cccc(S(=O)(=O)NCC(=O)Nc2ccc(C(C)(C)C)cc2)c1	-5%	1%	16µM*	i	-9%	2%
CCCCCCC[n+]1ccc(/C=C/c2c(C)[nH]c3ccccc23)c2ccccc21	nt	nt	?	8.2µM*	nt	nt
CC(C)C1N=C2c3ccccc3N=C(SCc3cc(=O)n4cc(Cl)ccc4n3)N2C1=O (configuration not stated)	-1%	13%	23µM*	?	-8%	-6%
Cc1ccc(-c2nc3n(n2)Cc2ccccc2-3)cc1	-7%	?	?	i	?	?
O=C(OCc1ccco1)c1cccnc1	?	13µM*	i	i	1%	7%
COc1ccccc1CC(=O)N1CCN(c2cccc(C(F)(F)F)c2)CC1	-3%	5%	12µM*	i	-16%	?
CC(C)C(=O)Nc1nc2cc3c(cc2s1)OCO3	-4%	-1%	i	i	6%	6%
O=C/C(=C\Nc1ccc(Cl)cn1)c1nc2ccccc2o1	13%	?	i	i	-28%	-30%
CCCCn1c(CN(C)Cc2ccccc2)nc2c1c(=O)n(C)c(=O)n2C	-10%	15%	2.3µM*	?	-13%	-9%
Cc1noc(C)c1COc1ccccc1C(=O)NC(C)CCc1ccccc1 (configuration not stated)	4.1µM*	-1%	i	i	-9%	-2%
O=C(Cn1c(-c2cccs2)cc2ccccc21)N1CCN(c2ccccc2F)CC1	nt	nt	i	i	nt	nt
O=C1CN(CCN2CC(=O)N(Cc3ccccc3)C(=O)C2)CC(=O)N1Cc1ccccc1	nt	nt	i	i	0%	-5%
CCOc1ccccc1NC(=O)CSC1=Nc2ccccc2C2=NC(CC(=O)NCc3ccc4c(c3)OCO4)C(=O)N12 (configuration not stated)	nt	nt	i	i	nt	nt
O=C1c2c(-c3ccc(Br)cc3)noc2CCN1Cc1cn(Cc2ccccc2)nn1	nt	nt	?	i	?	?
N=c1c(C(=O)NCC2CCCO2)cc2c(=O)n3ccccc3nc2n1Cc1cccnc1 (configuration not stated)	10µM*	13µM*	i	i	2%	3%
COc1ccc(OC)c(/C=N/NC(=O)c2ccncc2)c1	-9%	3%	i	i	10%	0%
COc1ccc(NC(=O)CNS(=O)(=O)c2ccc(Cl)cc2)cc1OC	18µM*	-12%	?	i	-4%	0%
CC(CC(=O)NCc1ccc(F)cc1)c1ccccc1 (configuration not stated)	4%	5%	i	i	-1%	8%
O=C(Nc1cccnc1)c1cc2c(ccc3ccccc32)o1	-4%	12%	13µM*	?	0%	-8%
COc1ccc(N(CC(=O)NCCSC2CCCCC2)S(=O)(=O)c2ccccc2)cc1OC	10%	13%	nt	nt	0%	-1%
Cc1cccc(Nc2nc(N)c([N+](=O)[O-])c(N3CC(C)OC(C)C3)n2)c1 (configuration not stated)	-9%	1%	i	?	5%	4%
CCOC(=O)N1CCN(C(=O)c2ccccc2-c2ccccc2)CC1	10µM*	8.2µM*	4.6µM*	4.6µM*	7.3µM*	10µM*
SMILES	SW480 rereplic	MCF10A rerep	KB-V1 MDR tox	KB-3-1 tox	HT1080 IDH1KD tx	HT1080NT lethal
CCOc1ccc(/C=C/C2=Cc3c(sc(NC(=O)CSc4n[nH]c(N)n4)c3C#N)C(C)(C)C2)cc1	16µM*	6.5µM*	?	16µM*	?	?
CCOC(=O)c1sc2nc3c(cc2c1N)COC(C)(C)C3	0%[9.22 µM]	?	i	?	5%	12%
CN(C)c1cc[n+](CC(=O)c2cccs2)cc1	12%	7%	i	i	-4%	-19%
CN(C)c1ccc(/C=C/c2cc3ccccc3cn2)cc1	nt	nt	i	1.5µM*	nt	nt
CCOC(=O)c1[nH]c2ccc(Br)cc2c1NC(=O)CCN1CCCC(C)(C)C1	?	?	3.3µM*	i	-17%	-12%
CCCN(CCC)c1ccc(/C=C/c2ccc3cc(OCC)ccc3n2)cc1	2.1µM*	?	i	i	15%	8%
CC1CCCC(C)N1CC(O)COC1CCC(C(C)(C)C)CC1 (configuration not stated)	?	?	i	i	-28%	-17%
Cc1ccc(N(Cc2cc3ccccc3[nH]c2=O)C(=O)c2cccs2)cc1C	?	-4%	?	i	17%	14%
CCc1ccccc1NC(=O)CSc1nnc(C2CC2)n1CC1CCCO1 (configuration not stated)	-24%	-7%	i	i	0%	2%
Cc1ccc(-c2cc(NC=O)c3ncc(-c4cnn(C)c4)n3c2)cc1	nt	nt	5.8µM*	10µM*	?	?
CCc1sc(C(=O)Nc2cccc(C(C)=O)c2)cc1C	-223%	-1%	21µM*	i	3%	8%
CC1(C)CC(=O)C=C(NCc2ccccc2)C1	2%	-29%	i	i	0%	1%
COc1ccc(CC(=O)Nc2cccc(C(=O)NN3C(=O)c4ccccc4C3=O)c2C)cc1	-143%	0%	?	?	-17%	-5%
O=C(CNS(=O)(=O)c1ccc(F)cc1)N1CCN(c2ccc(F)cc2)CC1	0%	-1%	i	i	-2%	-5%
CN(C)c1ccc(C(=O)OCC(=O)NCC2CCCO2)cc1 (configuration not stated)	-17%	4%	i	i	0%	-5%
CC(=O)N1CCN(c2ccc(NC(=O)c3ccc([N+](=O)[O-])cc3Cl)cc2)CC1	-1%	4%	i	i	13%	21%
C[C@@H](N)C(=O)N[C@H]1CCC2C3CC=C4C[C@@H](O)CC[C@]4(C)C3CC[C@@]21C (some centres not stated)	?	?	i	i	-6%	-5%
O=C(O)c1ccc(/C=C2\COc3ccccc3C2=O)cc1	2%	?	i	i	?	?
Cc1cc2cc(CN(Cc3cccs3)S(=O)(=O)c3ccc4c(c3)OCCO4)c(=O)[nH]c2cc1C	-5%	-7%	i	i	10%	9%
COc1cc2c(c(OC)c1OC)-c1ccc(SC)c(=O)cc1C(NC(=O)C(F)(F)F)CC2 (configuration not stated)	0.021µM*	?	0.13µM*	0.052µM*	0.0065µM*	0.0092µM*
